# Most compounds without a hit are left out; they make up all but 6.5% or so of the library.
# HT1080-NT tox – qHTS for induction of synthetic lethality in tumor cells producing 2HG: qHTS for the HT-1080-NT fibrosarcoma cell line; Potency, µM (doses to about 46.1 µM), inactives show at the top dose activity, negative = less viability, hits mostly cytotoxic; AID 686970, 2013; 360,000 tested, 1.6% active; HT-1080-NT fibrosarcoma viability, CellTiter-Glo ATP luminescence, 48 h;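 further: NT is the 2HG producing partner of a matched IDH1 knockdown line; potency means the concentration at half of the fitted maximal effect; 0% = DMSO-treated cells and -100% = media-only wells without cells; nearly all actives have a fitted effect of over 55% in size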
#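 Compounds were tested in concentration-response format on HT-1080-NT cells for 48 hours at 37 degrees C. Cell viability came from CellTiter-Glo luminescence; curves were classified by r2, response magnitude and activity.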
# TGFb SMAD3 inh – qHTS for Inhibitors of TGF-b | HepG2 CAGA-GFP TGF-b/SMAD3 reporter, GFP fluorescence, 18 h; TGF-beta stimulated, 500 pg/mL final | 410,000 tested, 1.2% active | Potency, µM (top dose mostly 46.1 µM), for inactives: at the top dose activity, negative = inhibition, most hits filed as inhibitors; further: potency means the concentration at half of the fitted maximal effect; on the % scale 0 is the no-effect control and ±100 the full control effect; nearly all actives have a fitted effect of over 65% in size
#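 First, reporter cells (HEPG2 CAGA-GFP) rested 2 h at 37 degrees C. Next, compounds were pinned in and TGF-beta added to 500 pg/mL final. After 18 h, GFP was imaged per cell and summed per well.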
# Giardia kill – Small Molecules that selectively kill Giardia lamblia: qHTS; Giardia lamblia trophozoite viability; activity change, % at 7.66 µM, hits read low; 340,000 tested, 0.15% active; AID 540267, 2011; in the data active means activity change below about -80%; inconclusive means between about -30% and that limit;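 further: parasites exposed to compound for two days anaerobically before the ATP read; on the % scale 0 is the no-effect control and ±100 the full control effect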
#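 Giardia trophozoites, 100 cells per well, were exposed to compounds for 48 hrs at 37 deg C under anaerobic conditions; viability was then read as ATP content by bioluminescence after 15-30 min at room temperature.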
# HT1080 IDH1KD tx – qHTS for induction of synthetic lethality in tumor cells producing 2HG: qHTS for the HT-1080-IDH1KD cell line | HT-1080 IDH1 knockdown viability, ATP luminescence, 48 h | Potency, µM (series often up to 46.1 µM), for the others: at the top dose activity, negative = toxicity, most hits filed as cytotoxic | 360,000 tested, 2% active | AID 686971, 2013;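 further: potency means the concentration at half of the fitted maximal effect; 0% = DMSO wells and -100% = cell-free medium wells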
#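 % activity derives from luminescence (CellTiter-Glo), normalised to DMSO and no-cell wells. HT-1080-IDH1KD cells, 750/well, had 48 h compound exposure at 37 °C.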
# IL-1B inflam inh – qHTS for Inhibitors of Inflammasome Signaling: IL-1-beta AlphaLISA Primary Screen. 360,000 tested, 4.7% active. THP-1 LPS/ATP IL-1B secretion, AlphaLISA, 16 h; stronger effect = lower value. activity change, % at 57.5 µM; in the data active means activity change below about -50%; inconclusive means mostly about -30% to -49%; further: on the % scale 0 is the no-effect control and ±100 the full control effect
#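 Secreted IL-1B measured by AlphaLISA bead assay after 16 h compound exposure of THP-1 cells; compounds (final up to 57.5 uM) added 1 h before LPS (250 ng/mL) and ATP (1.25 mM) stimulation; lower signal means less secretion.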
# HepG2 viability – qHTS for Inhibitors of TGF-b: Cytotox Counterscreen; Potency, µM (highest dose often 46.1 µM), for inactives: at the highest dose activity change, negative = cytotoxicity, actives largely listed as cytotoxic; HepG2 CAGA-GFP viability, ATP luminescence, 18 h; 410,000 tested, 0.76% active; further: potency means the concentration at half of the fitted maximal effect
#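 HepG2 CAGA-GFP cells (1000/well, DMEM with 1% FBS) received compound, then TGF-beta at 500 pg/mL final, and were incubated 18 hours at 37 degrees C. Viability was read by CellTiter-Glo luminescence. Media-only wells were set as complete cell-killing and DMSO as no toxicity.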
# An asterisk follows results filed as active; ? = inconclusive; . = no result shown; [ ] = another dose, or the depositor's remark. Unless noted, the call rests on the fitted dose curve; in most records, active means well fitted curve in the direction sought with a large enough effect; inconclusive means small, poorly fitted or top-dose-only effect, or another doubt; inactive means no such curve, though single readings can be large; an effect the other way counts as inactive or inconclusive.
SMILES,HT1080-NT tox,TGFb SMAD3 inh,Giardia kill,HT1080 IDH1KD tx,IL-1B inflam inh,HepG2 viability
Cc1ccc(Oc2c(C(N)=O)cc([N+](=O)[O-])cc2[N+](=O)[O-])cc1,?,?,19,?,-85*,-83%
COc1ccc(N2CCN(C(=O)CN3CCN(c4nc(-c5ccc(F)cc5)cs4)CC3)CC2)cc1,-6%,-8%,-28,2%,-52*,-2%
O=C(/C=C/c1cn(CC(O)CN2CCCCC2)c2ccccc12)c1cccs1 (stereo unspecified),?,0%,-11,?,-68*,-44%
COc1cc(/C=C(\C#N)C(=O)NCC2CCCO2)ccc1OCC(N)=O (stereo unspecified),-4%,-3%,-17,20%,2,10µM*
Cc1cccc(OCCCn2c(CCNC(=O)C(C)(C)C)nc3ccccc32)c1,.,-14%,.,.,.,-16%
CCc1nc(SCC(=O)Nc2nc3c(s2)CCCC3)c2ccccc2n1,-23%,-9%,-13,-9%,-86*,-28%
S=C(Nc1ccc(Cl)c(Cl)c1)N1CCCC1,-3%,-11%,2,-3%,-28,-22%
CCSc1ncc(Cl)c(C(=O)Nc2ccc(S(=O)(=O)N(C)c3ccccc3)cc2)n1,.,-29%,.,.,.,-5%
FC(F)Oc1ccc(NC(=S)NCc2ccccc2)cc1Cl,?,?,-8,?,-89*,-49%
O=C(/C=C/c1c(F)cccc1Cl)Nc1ccncc1,17%,?,-24,20%,20,-2%
CC(NCc1cc(Br)ccc1OCC(N)=O)C12CC3CC(CC(C3)C1)C2 (stereo unspecified),-20%,?,-11,-21%,-61*,-37%
CCc1ccc2nc(NC(=O)CCCc3cccs3)sc2c1,-4%,11%,-4,0%,7,-13%
O=C(CCNC(=O)c1ccccc1Cl)Nc1ccccc1N1CCCC1,7%,27%,-27,6%,15,13%
CCn1c2ccccc2c2cc(CN3CCN(Cc4cc(OC)ccc4O)CC3)ccc21,?,?,-13,?,-84*,-27%
O=C1CSC(=S)N1Nc1ccccc1,?,14%,4,5.8µM*,-13,-1%
C=C1C(=O)O[C@H]2C[C@]3(C)C([C@@H](OC(=O)/C(C)=C/C)[C@H]12)[C@](C)(O)CC[C@H]3O (stereo partly specified),?,?,7,?,-58*,-71%
O=C(CSc1ccc2nnc(-c3ccc(Cl)cc3)n2n1)N1CCCC1,-2%,-29%,-28,4%,-7,-21%
Cc1cc(C)cc(NC(=O)CN2C(=O)NC(C)(c3ccccc3)C2=O)c1 (stereo unspecified),9%,-24%,-7,1%,6,-4%
OCCNCC12CC3CC(CC(C3)C1)C2,6%,-4%,5,25%,10,-5%
OCCn1c(-c2ccc3c(c2)OCO3)csc1=Nc1ccccc1,-4%,-17%,-1,-26%,-62*,-26%
CCOC(=O)c1[nH]c(C)c(C(=O)OCC(=O)NCc2ccc(OC)c(OC)c2)c1C,1%,3%,-14,-4%,12,-25%
CCOc1ccc(NC(=O)Cn2c(=O)cc(C)c3c(C)nn(C)c32)cc1,.,1%,.,.,.,4%
CCCCCOc1ccc(Br)cc1CSC(=N)N,?,?,5,?,-97*,-102%
Cc1ccc2c(c1)c(N=NC(N)=S)c(O)n2Cc1ccccc1,1%,5%,-11,2%,22,-20%

# Compound activity from PubChem BioAssay.
